Values joined by “and” are separate entries in the source; they are usually repeats but may differ in a detail not shown here. Equal entries are not always repeated. Records with an inconclusive call do not appear. Where a call stands in place of a potency, no number is given. Active and inactive are the calls of the source. Calls follow the shape of the dose curve; as a rule, active = well fitted cell-killing curve with a large enough effect in the repeat runs; inconclusive = weak or mixed curves, or effect the other way; inactive = no such curve, though single readings can be large or run the other way.
Assay: qHTS assay to identify small molecule antagonists of the glucocorticoid receptor (GR) signaling pathway - cell viability counter screen (AID 720693); also: nearly all actives have a fitted effect of over 55% in size
Settings: GR-bla HeLa viability, CellTiter-Glo luminescence, 18 h, with 5 nM dexamethasone present; series mostly up to 58.5 µM
For `CN1CCCC1`, the outcome was “inactive”.
In the case of `CCc1ccc(O)c(OC)c1`, the outcome is reported as “inactive”.
In the case of `O=C1NC(=O)[C@@]2(CCOc3ccc(F)cc32)N1`, the outcome is reported as “inactive”.
With `Cc1cc2c(cc1S(N)(=O)=O)S(=O)(=O)CCC2` the outcome was “inactive”.
With `CC(C)(C)NCCNC(C)(C)C` the outcome was “inactive”.
In the case of `N=C(N)c1ccc2cc(OC(=O)c3ccc(N=C(N)N)cc3)ccc2c1`, the outcome is reported as “inactive”.
With `C[N+](C)(C)CCCCCC[N+](C)(C)C` the outcome was “inactive”.
In the case of `NS(=O)(=O)c1ccc(C(=O)O)cc1`, the outcome is reported as “inactive”.
For `CCCCC/C=C\CCC=O`, the outcome was “inactive”.
For `CC(C)CCCC(C)N` (stereo unspecified), the outcome was “inactive”.
With `CC(=O)Nc1ccc(S(N)(=O)=O)cc1` the outcome was “inactive”.
For `CCN(Cc1ccncc1)C(=O)C(CO)c1ccccc1` (stereo unspecified), the outcome was “inactive”.
With `CCN1CCC[C@H]1CNC(=O)c1cc(S(N)(=O)=O)ccc1OC` the outcome was “inactive”.

Assay: qHTS assay for identifying genotoxic compounds that show differential cytotoxicity against isogenic chicken DT40 cell lines with known DNA damage response pathways - wild type cell line (AID 743012); also: nearly all actives have a fitted effect of over 60% in size; also: potency is read from the fitted curve at half-maximal effect
Settings: DT40 wild type chicken cells viability, CellTiter-Glo, 40 h; series mostly up to 68.4 µM
Procedure, shortened: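 First, wild type DT40 cells were plated at 300 per well and equilibrated about 0.5 h at 37 C/5% CO2. Next, compounds in DMSO were added and exposure lasted 40 h. Finally, CellTiter-Glo was added for 30 min at room temperature and luminescence recorded.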
In the case of `CN(C)CCCN1c2ccccc2CCc2ccc(Cl)cc21`, the Potency is reported as 7.5 µM (active) and 6.11 µM (active).
For `C/C=C(\C)C#N`, the Potency was “inactive”.
For `NCCc1cnc[nH]1`, the Potency was “inactive”.
In the case of `CCN(CC)CCNC(=O)c1cc(S(C)(=O)=O)ccc1OC`, the Potency is reported as “inactive”.
In the case of `N=C(N)c1ccccc1`, the Potency is reported as “inactive”.
For `Cc1[nH]c(=O)c(C#N)cc1-c1ccc2nccn2c1`, the Potency was “inactive”.
With `CCOC(=O)[C@H](CCc1ccccc1)N[C@@H](C)C(=O)N1[C@H](C(=O)O)C[C@@H]2CCC[C@@H]21` the Potency was “inactive”.
For `CCCN1CCCC[C@H]1C(=O)Nc1c(C)cccc1C`, the Potency was “inactive”.
With `CCn1ccnc1CC1COc2ccccc2O1` (stereo unspecified) the Potency was “inactive”.
In the case of `CC(C)(CC(=O)O)C(=O)O`, the Potency is reported as “inactive”.
In the case of `NC(=O)Nc1ccccc1`, the Potency is reported as “inactive”.
For `C=CCCCCCCCCC=O`, the Potency was “inactive”.
In the case of `C[N+](C)(C)CC(O)CC(=O)[O-]` (stereo unspecified), the Potency is reported as “inactive”.

— PubChem BioAssay (Tox21)
